# Source: paper PMC6579518
# Experiments:
# [1] = target: Cytoplasmic 60S subunit biogenesis factor REI1 (UniProt P38344); assay: cross-link between two proteins; cross-linking mass spectrometry
# [2] = target: Large ribosomal subunit protein eL18A (UniProt P0CX49); assay: as above
# [3] = target: Large ribosomal subunit protein eL19A (UniProt P0CX82); assay: as above
# [4] = target: Large ribosomal subunit protein uL2A (UniProt P0CX45); assay: as above
# Large subunit GTPase 1 = Large subunit GTPase 1 (UniProt P53145); assay: as above
# Large subunit GTPase 1, sequence (P53145 whole entry): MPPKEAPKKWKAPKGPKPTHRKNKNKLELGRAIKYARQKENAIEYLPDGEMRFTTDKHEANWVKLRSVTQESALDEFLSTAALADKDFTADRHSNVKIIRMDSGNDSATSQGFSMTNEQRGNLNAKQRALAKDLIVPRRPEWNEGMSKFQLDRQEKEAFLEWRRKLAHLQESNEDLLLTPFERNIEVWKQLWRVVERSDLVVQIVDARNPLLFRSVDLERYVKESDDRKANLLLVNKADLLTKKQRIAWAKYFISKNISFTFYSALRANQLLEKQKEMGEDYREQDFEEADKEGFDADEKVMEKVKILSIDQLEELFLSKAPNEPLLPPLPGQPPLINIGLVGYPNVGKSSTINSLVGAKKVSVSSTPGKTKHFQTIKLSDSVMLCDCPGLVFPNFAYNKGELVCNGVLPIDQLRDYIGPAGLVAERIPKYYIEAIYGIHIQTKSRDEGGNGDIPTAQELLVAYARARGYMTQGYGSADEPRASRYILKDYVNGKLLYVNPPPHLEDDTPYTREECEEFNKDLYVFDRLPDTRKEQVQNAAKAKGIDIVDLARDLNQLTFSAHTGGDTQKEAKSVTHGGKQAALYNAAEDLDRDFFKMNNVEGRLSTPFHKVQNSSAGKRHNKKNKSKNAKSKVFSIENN
# [5] = target: Large ribosomal subunit protein eL20A (UniProt P0CX23); assay: as above
# Large ribosomal subunit protein eL20A, sequence (P0CX23 whole entry): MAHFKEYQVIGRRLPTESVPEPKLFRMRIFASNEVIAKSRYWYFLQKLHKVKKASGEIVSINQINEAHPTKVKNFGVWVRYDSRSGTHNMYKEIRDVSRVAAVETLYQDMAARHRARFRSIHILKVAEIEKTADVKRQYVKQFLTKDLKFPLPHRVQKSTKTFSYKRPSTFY
# [6] = target: rRNA biogenesis protein RRP5 (UniProt Q05022); assay: as above
# [7] = target: Large ribosomal subunit protein eL32 (UniProt P38061); assay: as above
# [8] = target: Large ribosomal subunit protein eL37A (UniProt P49166); assay: as above
# [9] = target: Large ribosomal subunit protein uL13B (UniProt P26785); assay: as above
# [10] = target: Shuttling pre-60S factor ECM1 (UniProt P39715); assay: as above
# [11] = target: Nucleolar GTP-binding protein 1 (UniProt Q02892); assay: as above
# Nucleolar GTP-binding protein 1, sequence (Q02892 whole entry): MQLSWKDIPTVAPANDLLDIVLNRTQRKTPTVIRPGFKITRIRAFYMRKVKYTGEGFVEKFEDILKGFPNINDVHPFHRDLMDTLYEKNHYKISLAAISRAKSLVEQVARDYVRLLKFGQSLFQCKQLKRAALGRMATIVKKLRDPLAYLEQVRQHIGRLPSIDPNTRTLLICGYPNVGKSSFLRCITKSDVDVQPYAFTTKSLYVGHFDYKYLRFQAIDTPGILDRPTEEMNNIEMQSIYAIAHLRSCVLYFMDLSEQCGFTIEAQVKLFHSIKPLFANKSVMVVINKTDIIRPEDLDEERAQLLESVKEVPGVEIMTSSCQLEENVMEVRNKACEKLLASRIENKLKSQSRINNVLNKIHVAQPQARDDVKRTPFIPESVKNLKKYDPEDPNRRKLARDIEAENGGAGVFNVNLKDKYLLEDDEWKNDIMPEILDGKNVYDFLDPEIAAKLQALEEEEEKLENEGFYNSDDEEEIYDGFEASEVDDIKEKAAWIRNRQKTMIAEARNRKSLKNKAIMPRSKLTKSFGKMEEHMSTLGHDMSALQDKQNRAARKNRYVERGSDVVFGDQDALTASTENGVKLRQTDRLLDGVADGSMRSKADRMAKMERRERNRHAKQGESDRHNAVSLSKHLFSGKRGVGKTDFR
# [12] = target: Probable metalloprotease ARX1 (UniProt Q03862); assay: as above
# Probable metalloprotease ARX1, sequence (Q03862 whole entry): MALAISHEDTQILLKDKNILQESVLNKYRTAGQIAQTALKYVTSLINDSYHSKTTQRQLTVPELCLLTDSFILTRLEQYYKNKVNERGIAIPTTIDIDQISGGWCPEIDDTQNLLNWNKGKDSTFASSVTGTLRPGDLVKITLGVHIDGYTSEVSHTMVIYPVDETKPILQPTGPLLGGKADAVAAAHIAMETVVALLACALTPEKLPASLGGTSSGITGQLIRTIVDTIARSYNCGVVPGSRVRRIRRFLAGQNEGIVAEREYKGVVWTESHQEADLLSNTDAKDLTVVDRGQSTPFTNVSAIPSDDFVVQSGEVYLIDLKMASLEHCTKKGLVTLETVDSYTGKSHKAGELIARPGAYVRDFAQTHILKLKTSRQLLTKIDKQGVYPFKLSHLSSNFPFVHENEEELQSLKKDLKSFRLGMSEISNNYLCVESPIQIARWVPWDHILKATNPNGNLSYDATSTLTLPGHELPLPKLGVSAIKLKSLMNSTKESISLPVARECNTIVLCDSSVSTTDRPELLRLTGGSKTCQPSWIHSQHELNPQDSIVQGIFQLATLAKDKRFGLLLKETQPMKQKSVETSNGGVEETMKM
# [13] = target: Proteasome-interacting protein CIC1 (UniProt P38779); assay: as above
# [14] = target: Pumilio homology domain family member 6 (UniProt Q04373); assay: as above
# Pumilio homology domain family member 6, sequence (Q04373 whole entry, the tested form may be a part): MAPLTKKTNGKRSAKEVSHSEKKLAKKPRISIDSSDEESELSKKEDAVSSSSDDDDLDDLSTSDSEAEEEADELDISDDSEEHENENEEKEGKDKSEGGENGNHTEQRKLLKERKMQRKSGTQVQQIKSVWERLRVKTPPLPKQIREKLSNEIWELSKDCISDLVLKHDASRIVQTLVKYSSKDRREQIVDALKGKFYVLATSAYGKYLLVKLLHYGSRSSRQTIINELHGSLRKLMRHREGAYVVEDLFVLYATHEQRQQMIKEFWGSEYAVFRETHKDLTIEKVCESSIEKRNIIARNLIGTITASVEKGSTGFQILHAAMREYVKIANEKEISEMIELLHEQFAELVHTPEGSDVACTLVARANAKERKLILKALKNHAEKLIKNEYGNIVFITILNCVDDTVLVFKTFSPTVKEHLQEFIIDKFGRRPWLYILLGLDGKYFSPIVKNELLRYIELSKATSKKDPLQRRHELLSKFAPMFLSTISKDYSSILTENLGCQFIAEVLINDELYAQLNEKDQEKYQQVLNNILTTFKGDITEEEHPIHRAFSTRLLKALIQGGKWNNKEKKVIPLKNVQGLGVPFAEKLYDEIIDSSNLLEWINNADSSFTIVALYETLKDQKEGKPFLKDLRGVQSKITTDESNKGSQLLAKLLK
# UPF0642 protein YBL028C = UPF0642 protein YBL028C (UniProt P38202); assay: as above
# UPF0642 protein YBL028C, sequence (P38202 whole entry): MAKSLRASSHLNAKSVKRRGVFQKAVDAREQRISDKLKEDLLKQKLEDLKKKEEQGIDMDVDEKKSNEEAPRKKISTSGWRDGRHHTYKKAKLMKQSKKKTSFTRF
# [15] = target: WD repeat-containing protein JIP5 (UniProt Q06214); assay: as above
# [16] = target: U3 small nucleolar RNA-associated protein 22 (UniProt P53254); assay: cross-link between two proteins; affinity purification or IP with mass spectrometry; cross-linking mass spectrometry
# Large ribosomal subunit protein eL43A, P0CX25, sequence (P0CX25 whole entry): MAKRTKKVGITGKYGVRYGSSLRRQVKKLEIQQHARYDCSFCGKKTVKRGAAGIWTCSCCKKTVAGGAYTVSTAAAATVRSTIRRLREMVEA
# Large ribosomal subunit protein uL2A, P0CX45, sequence (P0CX45 whole entry): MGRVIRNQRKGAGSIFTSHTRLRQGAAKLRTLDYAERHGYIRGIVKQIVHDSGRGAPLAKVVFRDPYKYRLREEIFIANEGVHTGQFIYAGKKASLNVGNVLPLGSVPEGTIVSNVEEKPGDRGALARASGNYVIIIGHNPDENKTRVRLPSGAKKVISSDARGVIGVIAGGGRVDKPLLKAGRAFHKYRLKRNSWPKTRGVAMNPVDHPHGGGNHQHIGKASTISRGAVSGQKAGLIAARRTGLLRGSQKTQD
# Large ribosomal subunit protein uL2A, sequence (P0CX45 whole entry): as above
# Large ribosomal subunit protein eL18A, sequence (P0CX49 whole entry): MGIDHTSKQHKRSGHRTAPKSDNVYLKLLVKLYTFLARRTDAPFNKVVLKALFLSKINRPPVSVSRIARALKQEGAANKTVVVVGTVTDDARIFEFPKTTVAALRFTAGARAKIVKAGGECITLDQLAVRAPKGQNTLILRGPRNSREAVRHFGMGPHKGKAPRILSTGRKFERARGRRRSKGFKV
# Large ribosomal subunit protein eL19A, sequence (P0CX82 whole entry): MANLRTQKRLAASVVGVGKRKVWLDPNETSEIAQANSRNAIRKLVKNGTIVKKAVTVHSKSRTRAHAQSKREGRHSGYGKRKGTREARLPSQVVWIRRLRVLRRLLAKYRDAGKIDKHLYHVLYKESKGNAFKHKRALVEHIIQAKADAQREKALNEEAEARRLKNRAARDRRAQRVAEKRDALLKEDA
# Heat shock protein SSA1, P10591, sequence (P10591 whole entry): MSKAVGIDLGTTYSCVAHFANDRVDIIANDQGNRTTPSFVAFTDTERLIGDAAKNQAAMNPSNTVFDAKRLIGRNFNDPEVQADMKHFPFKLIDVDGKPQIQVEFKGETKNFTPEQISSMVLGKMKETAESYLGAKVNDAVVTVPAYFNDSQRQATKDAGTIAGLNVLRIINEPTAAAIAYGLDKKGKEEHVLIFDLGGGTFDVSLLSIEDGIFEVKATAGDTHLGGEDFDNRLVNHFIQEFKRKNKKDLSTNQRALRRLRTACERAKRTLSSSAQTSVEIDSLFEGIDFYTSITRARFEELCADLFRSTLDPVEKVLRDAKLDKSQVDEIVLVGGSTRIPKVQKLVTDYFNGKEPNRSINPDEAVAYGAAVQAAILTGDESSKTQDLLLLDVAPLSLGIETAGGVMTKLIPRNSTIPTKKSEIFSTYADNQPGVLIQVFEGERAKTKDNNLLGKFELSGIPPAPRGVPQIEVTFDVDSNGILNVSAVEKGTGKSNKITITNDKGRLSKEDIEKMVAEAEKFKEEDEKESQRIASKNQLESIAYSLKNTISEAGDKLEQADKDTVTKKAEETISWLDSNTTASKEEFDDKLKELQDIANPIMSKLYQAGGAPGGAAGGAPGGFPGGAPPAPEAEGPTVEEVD
# Large ribosomal subunit protein uL5A, P0C0W9, sequence (P0C0W9 whole entry): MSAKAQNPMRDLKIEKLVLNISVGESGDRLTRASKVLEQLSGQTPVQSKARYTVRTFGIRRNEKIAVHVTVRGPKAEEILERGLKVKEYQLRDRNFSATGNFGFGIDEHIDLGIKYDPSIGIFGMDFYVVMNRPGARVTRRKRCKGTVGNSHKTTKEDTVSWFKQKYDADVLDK
# Large ribosomal subunit protein uL1A, P0CX43, sequence (P0CX43 whole entry): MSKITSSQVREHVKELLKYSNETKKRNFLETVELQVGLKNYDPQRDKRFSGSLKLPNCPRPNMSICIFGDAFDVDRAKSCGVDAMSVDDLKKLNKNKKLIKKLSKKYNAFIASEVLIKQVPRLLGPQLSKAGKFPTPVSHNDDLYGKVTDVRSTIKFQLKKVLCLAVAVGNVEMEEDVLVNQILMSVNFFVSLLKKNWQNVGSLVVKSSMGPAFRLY
substance,measurement,setting,value
"Large ribosomal subunit protein eL24A, P04449",listed as a hit,[1],yes
"Large ribosomal subunit protein uL15, P02406",listed as a hit,[2],yes
"Large ribosomal subunit protein eL29, P05747",listed as a hit,[2],yes
"Ubiquitin-ribosomal protein eS31 fusion protein, P05759",listed as a hit,[3],yes
"Large ribosomal subunit protein eL43A, P0CX25",listed as a hit,[3],yes
same,listed as a hit,[4],yes
same,listed as a hit,Large subunit GTPase 1,yes
"Large ribosomal subunit protein eL33A, P05744",listed as a hit,[5],yes
"Large ribosomal subunit protein uL30A, P05737",listed as a hit,[5],yes
same,listed as a hit,[6],yes
"27S pre-rRNA (guanosine(2922)-2'-O)-methyltransferase, P25582",listed as a hit,[7],yes
"Large ribosomal subunit protein uL29A, P0CX84",listed as a hit,[8],yes
"Large ribosomal subunit protein eL15A, P05748",listed as a hit,[9],yes
"Large ribosomal subunit protein uL14A, P0CX41",listed as a hit,[4],yes
"Large ribosomal subunit protein uL2A, P0CX45",listed as a hit,Large subunit GTPase 1,yes
same,listed as a hit,[10],yes
"Pescadillo homolog, P53261",listed as a hit,[11],yes
"Cytoplasmic 60S subunit biogenesis factor REI1, P38344",listed as a hit,[12],yes
"Large ribosomal subunit protein uL24A, P05743",listed as a hit,[12],yes
"Large ribosomal subunit protein uL13A, P26784",listed as a hit,[13],yes
"Large ribosomal subunit protein uL5A, P0C0W9",listed as a hit,[14],yes
"Large ribosomal subunit protein uL6A, P05738",listed as a hit,UPF0642 protein YBL028C,yes
"Large ribosomal subunit protein uL3, P14126",listed as a hit,UPF0642 protein YBL028C,yes
"Large ribosomal subunit protein uL1A, P0CX43",listed as a hit,[15],yes
"Heat shock protein SSA1, P10591",listed as a hit,[16],yes
